From the supplement of paper PMC10670038
Structures can show the parent of a compound that is named as a salt. ± gives the standard deviation of the averaged measurements. The full ranking holds about 2,000 compounds; the median of “relative cell viability vs DMSO, compound alone” is about 1.1, and the lowest 2% start at about 0.29. This is one part of a sample in which the lowest values are shown more often than they occur.

System: TE10
Assay: relative cell viability vs DMSO, compound alone (fraction); TE10 is an esophageal squamous carcinoma line; higher = less cytotoxic
Conditions: 2 µM; 48 h
Experimental: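 TE10 ESCC cells (1,000/well, 384-well plates) were treated with Selleck bioactive library compounds at 2 uM alone for 48 h. Viability was read by CellTiter-Glo and expressed relative to DMSO wells. Two technical replicates (A, B).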

Structure (SMILES)	relative cell viability
Cc1sc2c(c1C)C(c1ccc(Cl)cc1)=NC(CC(N)=O)c1nnc(C)n1-2 (stereo not given)	0.954 ± 0.053
Cc1cc(C(C#N)c2ccc(Cl)cc2)c(Cl)cc1NC(=O)c1cc(I)cc(I)c1O (stereo not given) [Closantel]	1.12 ± 0.019
CN1C2CC(O)CC1C1OC12 (stereo not given) [Scopine]	0.808 ± 0.14
Cc1c(N)nc(C(CC(N)=O)NCC(N)C(N)=O)nc1C(=O)NC(C(=O)NC(C)C(O)C(C)C(=O)NC(C(=O)NCCc1nc(-c2nc(C(=O)NCCC[S+](C)C)cs2)cs1)C(C)O)C(O[C@@H]1O[C@@H](CO)[C@@H](O)[C@H](O)[C@@H]1O[C@H]1O[C@H](CO)[C@@H](O)[C@H](OC(N)=O)[C@@H]1O)c1cnc[nH]1 (stereo not given in full) [Bleomycin Sulfate]	0.856 ± 0.038
CC(C)=CCC[C@]1(C)C=Cc2c(O)c3c(c(CC=C(C)C)c2O1)O[C@]12C(=C[C@@H]4C[C@H]1C(C)(C)O[C@@]2(C/C=C(/C)C(=O)O)C4=O)C3=O [Gambogic Acid]	0.0673 ± 0.0049
O=C(O)CCCc1ccc(N(CCCl)CCCl)cc1 [Chloroambucil]	1.14 ± 0.012
Cc1c(Cl)c(OCC(=O)N2CCN(C)CC2)nc2sc(C(=O)NC3CC3)c(N)c12	1.04 ± 0.019
O=C1CCC[C@@H]2[C@H]3CCCN4CCC[C@@H](CN12)[C@@H]34 [(+)-Matrine]	1.1 ± 0.059
O=[N+]([O-])C=Cc1ccc2c(c1)OCO2 [MNS (3,4-Methylenedioxy-β-nitrostyrene, MDBN)]	0.742 ± 0.054
CC1=C(O)C(=O)C=C2C1=CC=C1[C@@]2(C)CC[C@@]2(C)[C@@H]3C[C@](C)(C(=O)O)CC[C@]3(C)CC[C@]12C [Celastrol]	0.306 ± 0.0087
C[C@@H]1CC[C@@]2(OC1)O[C@H]1C[C@H]3[C@@H]4CC=C5C[C@@H](O[C@@H]6O[C@H](CO)[C@@H](O[C@@H]7O[C@@H](C)[C@H](O)[C@@H](O)[C@H]7O)[C@H](O)[C@H]6O[C@@H]6O[C@@H](C)[C@H](O)[C@@H](O)[C@H]6O)CC[C@]5(C)[C@H]4CC[C@]3(C)[C@H]1[C@@H]2C [Dioscin]	0.189 ± 0.051
C[C@H]1CCC/C=C/[C@@H]2C[C@H](O)C[C@H]2[C@H](O)/C=C/C(=O)O1 [Brefeldin A]	0.2497 ± 0.0017
Cc1sc2c(c1C)C(c1ccc(Cl)cc1)=N[C@@H](CC(=O)OC(C)(C)C)c1nnc(C)n1-2	0.9008 ± 0.0079
C=CC[C@]1(O)CC[C@H]2[C@@H]3CCC4=CC(=O)CCC4=C3C=C[C@@]21C [Altrenogest]	1.115 ± 0.0019
O=S(=O)(F)Cc1ccccc1	0.978 ± 0.021
